Data published in PubChem BioAssay (NCI).
This is part of a sample that, as a whole, favours compounds with a hit. Of some 83,000 tested, about 20% had one in any assay.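 Results are percent growth after 48 hours of single-concentration exposure. 100 means growth as in untreated cells, lower positive values show inhibition; negative values down to -100 show cell death.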 Active and inactive are the calls of the source. How the source made its calls: active means growth percent below 10; inactive means the rest.

test system: HCT-116 colon; assay: NCI-60 one-dose screen, 48 h (100 = growth as untreated, 0 = no growth, -100 = all killed); conditions: 10 µM unless noted

| SMILES | growth |
| --- | --- |
| CSc1nc(Nc2cccc(NC(=O)CCl)c2)c(C#N)c(-c2cccc([N+](=O)[O-])c2)n1 | -6.05% (active) |
| CC(C)(C)c1cc(/C=N\NC(=O)/C=C/C=C/c2ccc3c(c2)OCO3)c(O)c(C(C)(C)C)c1 | 87.7% (inactive) |
| CCOc1cc2ncc(C#N)c(Nc3ccc(OCc4cccc(F)c4)c(Cl)c3)c2cc1NC(=O)CC1CCSS1 (stereo not drawn) | -24.7% (active) |
| COc1ccc(-c2cc(Nc3ccnc(N4CCOCC4)n3)on2)cc1 | 12.7% (inactive) |
| COC(=O)[C@]12CCC(C)(C)C[C@H]1[C@H]1C(=O)C[C@@H]3[C@@]4(C)c5c([nH]c6ccccc6c5=O)C(C)(C)[C@@H]4CC[C@@]3(C)[C@]1(C)CC2 | 33.8% (inactive) |
| CN(C)CCCNc1c2ccccc2nc2ccccc12 | 99% (inactive) |
| O=C1NC(=S)N[C@H]1CC(=O)n1cnc2ccccc21 | 104% (inactive) |
| Cc1ccc2oc(=O)cc(C3c4ccc([nH]4)C(c4cc(=O)oc5ccc(C)cc45)c4ccc([nH]4)C(c4cc(=O)oc5ccc(C)cc45)c4ccc([nH]4)C(c4cc(=O)oc5ccc(C)cc45)c4ccc3[nH]4)c2c1 (stereo not drawn) | -78.9% (active) |
| CSc1ccc(-c2n[nH]nc2-c2cc3ccccc3s2)cc1 | 30.5% (inactive) |
| COC(=O)c1ccc(NC(=O)c2ccc(-c3cccc([N+](=O)[O-])c3)o2)cc1 | 96% (inactive) |
| O=C(N=Nc1c(O)[nH]c2ccccc12)c1cc(-c2ccccc2)on1 | 99.7% (inactive) |
| Cc1cc(N2CCCCC2)nc(NC2CCCC(Nc3ccnc4cc(Cl)ccc34)C2)n1 (stereo not drawn) | -86.6% (active) |
| COc1cc(-c2nn(-c3ccc(C(=O)O)cc3)cc2C(=O)O)ccc1O | 86.6% (inactive) |
| COc1cccc(/C=N/NC(=O)c2ccccc2Nc2ccnc(C(F)(F)F)c2)c1O | 12.8% (inactive) |
| COc1cc(C(=O)Oc2ccccc2OC(=O)c2cc(OC)c(OC)c(OC)c2)cc(OC)c1OC | 104% (inactive) |
| CN1CCN(CCCOc2cccc3nc(Nc4cc(Cl)cc(Cl)c4)ccc23)CC1 | -26.6% (active) |
| COc1cccc(/C=C2\SC(=Nc3ccc(NC(C)=O)cc3)NC2=O)c1OC | 98% (inactive) |
| Cc1cc(N2CCN(c3ccnc4cc(Cl)ccc34)CC2)nc(NC2CCCCC2)n1 | 3.19% (active) |
| O=C(/C=C/C=C/c1ccc2c(c1)OCO2)N/N=C\c1ccc(O)cc1O | 8.67% (active) |
| N#C/C(=C\c1ccc(-c2cc(C(F)(F)F)ccc2Cl)o1)c1nc(-c2ccco2)cs1 | 104% (inactive) |
| CCc1nc(N)nc(N)c1C#CC(C)c1cc(-c2ccnc(C)c2)c2oc(C)nc2c1 (stereo not drawn) | 11.6% (inactive) |
| O=C1Nc2c(ccc(Cl)c2Cl)/C1=C\c1cc(C(F)(F)F)cc(C(F)(F)F)c1 | -61.3% (active) |
| COc1ccc(S(=O)(=O)N2CC3(COC3)C2)cc1NC(=O)c1[nH]c(C)c2c1CCCCC2=O | 51.7% (inactive) |
